Source: PubChem (Sanford-Burnham Center for Chemical Genomics)
NALP3 yeast inh: blocks the NALP3 inflammasome reconstituted in yeast. Yeast reconstituted NLRP3/ASC/caspase-1, beta-gal luminescence, 24 h. inhibition, % at 10 µM. hit rate 0.39% among 330,000;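 active = inhibition of 50% or more; inactive = inhibition below 50%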;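 also: plate controls were induced DMSO wells for no effect and uninduced yeast grown without galactose for full effect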
TIM10 inh: growth inhibitors of TIM10 yeast strain. S. cerevisiae TIM10 strain growth, BacTiter-Glo luminescence, 24 h. inhibition, % at 10 µM. hit rate 1.4% among 330,000. AID 463195;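 active = inhibition of 40% or more at the single tested concentration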;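 also: wild-type TIM10 isogenic control strain grown at permissive 25 °C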
NALP1 yeast inh: blocks the NALP1 inflammasome reconstituted in yeast; hit rate 0.61% among 280,000; inhibition, % at 10 µM; S. cerevisiae NALP1/ASC/caspase-1 growth, X-gal OD620, 72 h; in the data active = inhibition mostly above about 24%, no sharp cut-off; inactive = mostly below about 32%
tim10-1 inh: tim10-1 yeast growth inhibition. S. cerevisiae tim10-1 ts strain growth, BacTiter-Glo, 24 h. AID 463190. hit rate 2.2% among 330,000. inhibition, % at 20 µM;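 active = inhibition of at least 40%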;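 also: mutant grown at 25 °C; 0% = DMSO wells with yeast and 100% = wells holding no yeast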
tim23-1 inh: growth inhibitors of tim23-1 mutant yeast; hit rate 1.3% among 330,000; S. cerevisiae tim23-1 growth, BacTiter-Glo luminescence, 24 h; AID 463212; inhibition, % at 20 µM;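 active = growth inhibition of the mutant yeast at or above 50%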;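 also: temperature-sensitive mutant grown at 25 °C; plate controls were DMSO-treated mutant yeast for no effect and medium wells lacking yeast for full effect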
tim10 confirm: TIM10 yeast growth inhibition, confirmed; inhibition, % at 10 µM; S. cerevisiae tim10 strain growth, BacTiter-Glo luminescence, 24 h; AID 463215; hit rate 63% among 4,600; shares compounds with TIM10 inh;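 active = inhibition of yeast growth at or above a set limit in either of two replicates at 10 µM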;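 also: this counterscreen used the strain with wild-type TIM10; 0% = yeast with DMSO and 100% = medium wells lacking yeast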
tim23-1 conf: tim23-1 yeast growth inhibition, confirmed; shares compounds with tim23-1 inh; S. cerevisiae tim23-1 growth, BacTiter-Glo luminescence, 24 h; inhibition, % at 20 µM; hit rate 83% among 4,400; AID 463218;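 active = inhibition above about 39% in either of two replicate wells at 20 µM, limit read from the data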;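 also: temperature-sensitive tim23-1 mutant grown at 25 °C; 0% = DMSO wells with yeast and 100% = medium wells without yeast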
Numbers without * were called inactive. Rows were chosen to be rich in hits. Some 4% of all compounds tested hit in one or more screens of this group.

CCC(C)Nc1ccc(NC(C)CC)cc1 (stereo not drawn) was read as NALP3 yeast inh 5, TIM10 inh 61*, tim10-1 inh 38, tim23-1 inh 80*, tim10 confirm 69* and tim23-1 conf 82*.
`Cc1sc2nc(SCC(=O)NCc3ccco3)n(C)c(=O)c2c1C` gave NALP3 yeast inh 3, TIM10 inh 9, NALP1 yeast inh -17, tim10-1 inh 20 and tim23-1 inh 24.
Screening Cc1ccc(-c2cc(O)cc3sc(=O)oc23)cc1C returned NALP3 yeast inh 25, TIM10 inh 53*, NALP1 yeast inh -9, tim10-1 inh 23, tim23-1 inh 71*, tim10 confirm 68* and tim23-1 conf 7.
Screening Cc1cccc(C)c1NC(=O)/C(C#N)=C/c1ccsc1 returned NALP3 yeast inh 25, TIM10 inh 44*, NALP1 yeast inh 35, tim10-1 inh 39, tim23-1 inh 62*, tim10 confirm 37* and tim23-1 conf 57*.
`COc1ccc(C(=O)N/C(=C/c2ccc(Cl)cc2)C(=O)NCc2ccncc2)cc1` gave NALP3 yeast inh 11, TIM10 inh 96*, NALP1 yeast inh 3, tim10-1 inh -9, tim23-1 inh -9 and tim10 confirm 4.
Screening S=C(Sc1ccc(Cl)cc1)Sc1ccc(Cl)cc1 returned NALP3 yeast inh 40, TIM10 inh 47*, tim10-1 inh 28, tim23-1 inh 73*, tim10 confirm 42* and tim23-1 conf 77*.
For COc1ccc(CCNC(=O)c2nn(C)cc2Cl)cc1 the results were NALP3 yeast inh 9, TIM10 inh 11, NALP1 yeast inh 36, tim10-1 inh 7 and tim23-1 inh 14.
`Cc1cc(C)c(C(=O)COC(=O)c2cc([N+](=O)[O-])ccc2N2CCOCC2)cc1C` gave NALP3 yeast inh 34, TIM10 inh -15, tim10-1 inh 1 and tim23-1 inh 14.
`O=C1NC(=O)c2cc3ccccc3cc21` gave NALP3 yeast inh -5, TIM10 inh 6, tim10-1 inh -3 and tim23-1 inh -4.
Screening O=C(NNc1nc2ccccc2s1)Nc1ccc(F)cc1 returned NALP3 yeast inh 10, TIM10 inh 10, tim10-1 inh 28 and tim23-1 inh 0.
For CCCn1nnc(NC(=O)c2ccc(-c3cccc(Cl)c3)o2)n1 the results were NALP3 yeast inh 19, TIM10 inh 51*, NALP1 yeast inh 3, tim10-1 inh 34, tim23-1 inh 69*, tim10 confirm 32* and tim23-1 conf 74*.
COc1cccc(N2CCN(C(=O)c3ccc4nc(N5CCCCC5)sc4c3)CC2)c1 was read as NALP3 yeast inh 18, TIM10 inh 9, NALP1 yeast inh 24, tim10-1 inh 40 and tim23-1 inh 25.
Cc1cc(C)c(C)c(S(=O)(=O)Nc2ccccc2N2CCOCC2)c1C was read as NALP3 yeast inh 12, TIM10 inh 18, tim10-1 inh 10 and tim23-1 inh 33.
Cc1ccc(S(=O)(=O)Nc2cccc3cccnc23)c([N+](=O)[O-])c1 was read as NALP3 yeast inh 33, TIM10 inh 46*, NALP1 yeast inh -7, tim10-1 inh 23, tim23-1 inh 52*, tim10 confirm 35* and tim23-1 conf 53*.
O=C(c1cn(Cc2ccccc2)nc1-c1ccccc1)N1CCN(c2ccccn2)CC1 was read as NALP3 yeast inh 14, TIM10 inh 3, tim10-1 inh 14 and tim23-1 inh 20.
For CC(C)Oc1cccc(-c2cc(C(=O)NC(=S)N(C)c3ccccc3C(=O)O)c3ccccc3n2)c1 the results were NALP3 yeast inh -1, TIM10 inh -2, NALP1 yeast inh -18, tim10-1 inh 21 and tim23-1 inh 7.
Screening O=C(Oc1coc(CSc2ncccn2)cc1=O)c1ccccc1[N+](=O)[O-] returned NALP3 yeast inh 0, TIM10 inh 59*, NALP1 yeast inh 7, tim10-1 inh 39, tim23-1 inh 62*, tim10 confirm 52* and tim23-1 conf 49*.
Screening FC(F)(F)c1nc(-c2ccncc2)ncc1-c1nnnn1-c1ccccc1 returned NALP3 yeast inh 15, TIM10 inh -15, NALP1 yeast inh 20, tim10-1 inh 11 and tim23-1 inh 9.
N=c1oc2cc(O)ccc2cc1C(=O)Nc1ccc(Br)cc1 was read as NALP3 yeast inh -1, TIM10 inh 41*, NALP1 yeast inh 19, tim10-1 inh 33, tim23-1 inh 55*, tim10 confirm 25 and tim23-1 conf 56*.
Screening Cc1ccc2nc(-c3ccccc3N)[nH]c2c1 returned NALP3 yeast inh 42, TIM10 inh 44*, NALP1 yeast inh 13, tim10-1 inh 28, tim23-1 inh 67*, tim10 confirm 14 and tim23-1 conf 31.
Cc1ccccc1NC(=S)N/N=C/C(C)c1ccccc1 (stereo not drawn) was read as NALP3 yeast inh 14, TIM10 inh 41*, NALP1 yeast inh -12, tim10-1 inh 23, tim23-1 inh 25 and tim10 confirm 27.
Screening COC(=O)c1ccc(C(=O)Nc2ccc3nc(-c4ccncc4)[nH]c3c2)cc1 returned NALP3 yeast inh 0, TIM10 inh -9, NALP1 yeast inh 5, tim10-1 inh 16 and tim23-1 inh 8.
`O=C(Nc1ccc2nc3n(c(=O)c2c1)CCCCC3)c1ccccn1` gave NALP3 yeast inh 33, TIM10 inh 46*, NALP1 yeast inh 20, tim10-1 inh 35, tim23-1 inh 55*, tim10 confirm 36* and tim23-1 conf 68*.
For Cc1cccc(CS(=O)(=O)Cc2ccc(C(=O)NC3CCCCCC3)o2)c1 the results were NALP3 yeast inh 7, TIM10 inh 0, NALP1 yeast inh 2, tim10-1 inh 18 and tim23-1 inh 10.
CC(C)c1ccc(C(C(=O)NC2CCCC2)N(C(=O)c2csnn2)C2CC2)cc1 (stereo not drawn) was read as NALP3 yeast inh 9, TIM10 inh 2, NALP1 yeast inh -14, tim10-1 inh 21 and tim23-1 inh 13.
Screening CCC(=O)Nc1ccccc1Sc1ncnc2scc(-c3ccccc3)c12 returned NALP3 yeast inh 10, TIM10 inh 43*, NALP1 yeast inh 26, tim10-1 inh 32, tim23-1 inh 57*, tim10 confirm 32* and tim23-1 conf 50*.
Screening CN(C(=O)c1nc(-c2ccccc2)n(-c2ccccc2)n1)C1CCS(=O)(=O)C1 (stereo not drawn) returned NALP3 yeast inh 19, TIM10 inh 4, NALP1 yeast inh 14, tim10-1 inh -4 and tim23-1 inh -4.
`Cc1ccc(/C=N/NC(=O)c2c(-c3ccccc3)noc2C)c(O)c1` gave NALP3 yeast inh 22, TIM10 inh 43*, NALP1 yeast inh 2, tim10-1 inh 36, tim23-1 inh 57*, tim10 confirm 25 and tim23-1 conf 42*.
`CC[C@]1(c2ccccc2OC)ON(c2ccccc2C(F)(F)F)C1=O` gave NALP3 yeast inh 36, TIM10 inh 40*, tim10-1 inh 25, tim23-1 inh 57*, tim10 confirm 69* and tim23-1 conf 62*.
